Among all 48,000 compounds or so, about 13,000 (27%) showed an effect of 50% or more. Some of the results follow.

The assay has as its system Wolbachia pipientis. Briefly: Anti-Wolbachia Cell-Based Screen. The format is functional. More on the design: scale not given: in the data most compounds retested in dose-response had high values. The following applies: 5 µM.
As to `O=C(NCc1ccccn1)C1CN(c2nc3ccccc3s2)CCN1` (stereo not drawn), the “Percent Effect” value was 4.696%.

For `CCCc1noc(C(C)N2CCN(CCn3ccccc3=O)CC2)n1` (stereo not drawn), the “Percent Effect” value is on record as -12.82%.

As for `Cc1ccc(CNC2CCN(CCc3ccncc3)CC2)cc1C`, the “Percent Effect” value is on record as 2.941%.

Regarding `CS(=O)(=O)N1Cc2nccn2CC(CN2CCCC2)C1` (stereo not drawn), the “Percent Effect” value is -0.3251%.

Turning to `CCC(NC(=O)NCC(=O)Nc1ccc(F)cc1)c1ccncc1` (stereo not drawn), the “Percent Effect” value turned out to be 13.9%.

Regarding `CC(C)Cc1cc(C(=O)O)nc2[nH]c(=O)[nH]c(=O)c12`, the “Percent Effect” value came out at 118.2%.

Turning to `Cn1nc(CNC(=O)CC#N)c2c1CN(CC1CC1)CC2.O=C(O)C(F)(F)F`, the “Percent Effect” value was -7.895%.

Consider `COc1cc2c(cc1OC)S(=O)(=O)N(Cc1ccccc1C)C2=O`, for which the “Percent Effect” value is -3.651%.

`CC(C1CCN(Cc2cccc(OC(F)F)c2)CC1)N1CCOCC1` (stereo not drawn): the “Percent Effect” value is recorded as 4.738%.

In the case of `O=C(O)CN1CCc2onc(C(c3ccccc3)c3ccccc3)c2C1`, the “Percent Effect” value was -16.17%.

Regarding `Cc1cncc(C(=O)N2CCO[C@H]3[C@H](OCCN(C)C)CC[C@@H]32)c1.O=C(O)C(F)(F)F.O=C(O)C(F)(F)F`, the “Percent Effect” value is reported as 111.8%.

Take `CC(Cn1ccnc1)NC(=O)NCCc1ccc2c(c1)OCCO2` (stereo not drawn): the “Percent Effect” value was determined as 0.8239%.

Consider `Cc1nnc2n1CCN(C(=O)CN(C)Cc1ccccc1)C2`, for which the “Percent Effect” value is recorded as 125%.

Consider `COCCC(=O)N1CCC2(CN(Cc3cccc(F)c3)C2)C1`, for which the “Percent Effect” value turned out to be -10.24%.

For the molecule `Cc1noc(CN(Cc2ccc3c(c2)OCCO3)Cc2ccco2)n1`, the “Percent Effect” value was -7.452%.

For the molecule `Cc1occc1C(=O)N1CCn2c(Cn3cncn3)cnc2C1C` (stereo not drawn), the “Percent Effect” value came out at 120.5%.

On to `Cn1cnc(S(=O)(=O)N2CCCC2)c1Cl`, for which the “Percent Effect” value was -6.345%.

Regarding `CC(=O)N(Cc1ncc(C(C)C)o1)C1CCN(Cc2nccn2C)C1` (stereo not drawn), the “Percent Effect” value is -4.268%.

Consider `Cc1cnn(CCC(=O)N2CCCC(c3nc(C)no3)C2)c1` (stereo not drawn), for which the “Percent Effect” value was 6.871%.

For `Cn1cc(C2CC(=O)NC23CCN(C(=O)NC2CC2)CC3)cn1` (stereo not drawn), the “Percent Effect” value is reported as 102%.

With `Cc1nccn1C1CCCN(C(=O)COCC(F)(F)F)C1` (stereo not drawn), the “Percent Effect” value is listed as 9.036%.

In the case of `O=C(NCCNc1cnccn1)N1CCc2ccccc2C1`, the “Percent Effect” value is 3.9%.

As to `CN(CC(=O)Nc1cccnc1)CC1CCCN1c1cccnn1` (stereo not drawn), the “Percent Effect” value is on record as -11.55%.

The values are drawn from ChEMBL document CHEMBL3988442, “University of Dundee, Small-Polar-MMV Screening Library” (2021).
